In PubChem BioAssay (NCI):
The panel holds about 83,000 compounds, 20% with a hit somewhere; the sample as a whole holds those more often.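 Values shown are percent growth following 48 h exposure of cells in 96-well plates to a single concentration of compound; below 10 was considered active.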 Unmarked numbers belong to inactive results. Active and inactive are the calls of the source.

Experiments:
Assay in all cases: NCI-60 one-dose screen, 48 h (100 = growth as untreated, 0 = no growth, -100 = all killed)
Conditions in all cases: 10 µM unless noted
SR leukemia = system: SR leukemia
RPMI-8226 leukemia = system: RPMI-8226 leukemia
OVCAR-8 ovarian = system: OVCAR-8 ovarian
OVCAR-5 ovarian = system: OVCAR-5 ovarian
IGROV1 ovarian = system: IGROV1 ovarian
OVCAR-3 ovarian = system: OVCAR-3 ovarian
HS 578T breast = system: HS 578T breast
NCI/ADR-RES ovarian = system: NCI/ADR-RES ovarian
T-47D breast = system: T-47D breast
BT-549 breast = system: BT-549 breast
MDA-MB-435 melanoma = system: MDA-MB-435 melanoma
SW-620 colon = system: SW-620 colon
MCF7 breast = system: MCF7 breast
HCT-116 colon = system: HCT-116 colon
HCC-2998 colon = system: HCC-2998 colon
KM12 colon = system: KM12 colon
MDA-MB-468 breast = system: MDA-MB-468 breast
OVCAR-4 ovarian = system: OVCAR-4 ovarian
SK-OV-3 ovarian = system: SK-OV-3 ovarian

Cc1ccc([C@H]2C(C(=O)c3ccc(Cl)cc3)C3(N[C@@H]2c2ccccc2)C(=O)Nc2ccc(Cl)cc23)cc1 (stereo partly specified)
growth (SR leukemia): -3.12% (active)
growth (RPMI-8226 leukemia): 32.4%
growth (OVCAR-8 ovarian): 59.3%
growth (OVCAR-5 ovarian): 67.5%
growth (IGROV1 ovarian): 50.9%
growth (OVCAR-3 ovarian): 45.8%
growth (HS 578T breast): 74.4%
growth (NCI/ADR-RES ovarian): 54.6%
growth (T-47D breast): 31.6%
growth (BT-549 breast): 80.9%
growth (MDA-MB-435 melanoma): 64.3%
growth (SW-620 colon): 64.1%
growth (MCF7 breast): 16.7%
growth (HCT-116 colon): 23.7%
growth (HCC-2998 colon): 18.8%
growth (KM12 colon): 34.8%
growth (MDA-MB-468 breast): 47.9%

CCOP(=O)(OCCCl)c1nc(-c2ccc(C)cc2)oc1NCc1ccccc1 (stereo unspecified)
growth (SR leukemia): 66.8%
growth (OVCAR-8 ovarian): 78.7%
growth (OVCAR-5 ovarian): 98.4%
growth (OVCAR-4 ovarian): 68.3%
growth (SK-OV-3 ovarian): 91%
growth (IGROV1 ovarian): 62.4%
growth (OVCAR-3 ovarian): 75%
growth (HS 578T breast): 74.6%
growth (NCI/ADR-RES ovarian): 63.8%
growth (T-47D breast): 48.1%
growth (BT-549 breast): 92%
growth (MDA-MB-435 melanoma): 87.2%
growth (MCF7 breast): 50.3%
growth (HCT-116 colon): 63.3%
growth (HCC-2998 colon): 94.6%
growth (KM12 colon): 77.6%
growth (MDA-MB-468 breast): 62.9%

COc1cc(OC)c2c3nc4cc(C)c(C)cc4nc3n(CCN(C)C)c2c1
growth (SR leukemia): 0.994% (active)
growth (OVCAR-8 ovarian): -0.293% (active)
growth (OVCAR-5 ovarian): 73.1%
growth (OVCAR-4 ovarian): 63.3%
growth (SK-OV-3 ovarian): 103%
growth (IGROV1 ovarian): 55.5%
growth (OVCAR-3 ovarian): 97.7%
growth (HS 578T breast): 84.2%
growth (NCI/ADR-RES ovarian): 3.26% (active)
growth (T-47D breast): 60.7%
growth (BT-549 breast): 78.9%
growth (MDA-MB-435 melanoma): 87.8%
growth (SW-620 colon): 35.3%
growth (MCF7 breast): -17.2% (active)
growth (HCT-116 colon): 39.5%
growth (HCC-2998 colon): 77.1%
growth (KM12 colon): 84.7%
growth (MDA-MB-468 breast): 65.6%

O=C(COc1ccc(NC(=O)Nc2ccc(Cl)c(Cl)c2)cc1)N=Nc1c(O)[nH]c2ccc([N+](=O)[O-])cc12
growth (SR leukemia): 25.5%
growth (OVCAR-8 ovarian): 78.1%
growth (OVCAR-5 ovarian): 74.4%
growth (OVCAR-4 ovarian): 75.2%
growth (SK-OV-3 ovarian): 95.2%
growth (IGROV1 ovarian): 74.4%
growth (OVCAR-3 ovarian): 56.8%
growth (HS 578T breast): 57.4%
growth (NCI/ADR-RES ovarian): 100%
growth (T-47D breast): 66%
growth (BT-549 breast): 50%
growth (MDA-MB-435 melanoma): 59.5%
growth (SW-620 colon): 15.9%
growth (MCF7 breast): 30.6%
growth (HCT-116 colon): 11.3%
growth (HCC-2998 colon): 82.6%
growth (KM12 colon): 42.2%
growth (MDA-MB-468 breast): 32.6%

Cn1cc(-c2cc(N)n3nc(-c4cn(C)c5ncc(Br)cc45)cc3n2)c2cc(Br)cnc21
growth (SR leukemia): -35.1% (active)
growth (OVCAR-8 ovarian): 14.6%
growth (OVCAR-5 ovarian): 70%
growth (OVCAR-4 ovarian): -47.3% (active)
growth (SK-OV-3 ovarian): 104%
growth (IGROV1 ovarian): 43.5%
growth (OVCAR-3 ovarian): -68% (active)
growth (HS 578T breast): 55.1%
growth (NCI/ADR-RES ovarian): 14.9%
growth (T-47D breast): -4.13% (active)
growth (BT-549 breast): 34.8%
growth (MDA-MB-435 melanoma): -37.8% (active)
growth (SW-620 colon): -68.6% (active)
growth (HCT-116 colon): -76.3% (active)
growth (HCC-2998 colon): -38.3% (active)
growth (KM12 colon): -3.78% (active)
growth (MDA-MB-468 breast): -84.2% (active)

c1ccc(-c2csc(Nc3cccc(Nc4nc(-c5ccccc5)cs4)c3)n2)cc1
growth (RPMI-8226 leukemia): 49.3%
growth (OVCAR-8 ovarian): 39.9%
growth (OVCAR-5 ovarian): 64.5%
growth (OVCAR-4 ovarian): 37.6%
growth (SK-OV-3 ovarian): 97.5%
growth (IGROV1 ovarian): 34.1%
growth (OVCAR-3 ovarian): 53.2%
growth (HS 578T breast): 56.5%
growth (NCI/ADR-RES ovarian): 26.1%
growth (T-47D breast): 24%
growth (BT-549 breast): 31.7%
growth (MDA-MB-435 melanoma): 44.7%
growth (SW-620 colon): 66.2%
growth (MCF7 breast): 15.6%
growth (HCT-116 colon): 40%
growth (HCC-2998 colon): 35.5%
growth (KM12 colon): 1.06% (active)
growth (MDA-MB-468 breast): 39.2%

COc1cc2c(c(OC)c1OC)C(=O)CC(c1cccc(NC(=O)c3cccc(NC(=O)[C@H](C)NC(=O)OC(C)(C)C)c3)c1)O2 (stereo partly specified)
growth (RPMI-8226 leukemia): 36.5%
growth (OVCAR-8 ovarian): 28.2%
growth (OVCAR-5 ovarian): 123%
growth (OVCAR-4 ovarian): 51.8%
growth (SK-OV-3 ovarian): 91.9%
growth (IGROV1 ovarian): 65.3%
growth (OVCAR-3 ovarian): 52.9%
growth (HS 578T breast): 73.6%
growth (NCI/ADR-RES ovarian): 80%
growth (T-47D breast): 19.8%
growth (BT-549 breast): 36.9%
growth (MDA-MB-435 melanoma): 65.6%
growth (SW-620 colon): 86.9%
growth (MCF7 breast): 39.3%
growth (HCT-116 colon): 41.2%
growth (HCC-2998 colon): 105%
growth (KM12 colon): 41.2%
growth (MDA-MB-468 breast): 58.1%

COCOc1ccc2c(=O)c(C)c(C(=O)N[C@@H](Cc3ccccc3)C(O)C(=O)NCCc3ccc(OC)cc3)oc2c1 (stereo partly specified)
growth (RPMI-8226 leukemia): 100%
growth (OVCAR-8 ovarian): 107%
growth (OVCAR-5 ovarian): 116%
growth (OVCAR-4 ovarian): 122%
growth (SK-OV-3 ovarian): 113%
growth (IGROV1 ovarian): 122%
growth (OVCAR-3 ovarian): 120%
growth (HS 578T breast): 104%
growth (NCI/ADR-RES ovarian): 107%
growth (T-47D breast): 97.1%
growth (BT-549 breast): 122%
growth (MDA-MB-435 melanoma): 115%
growth (SW-620 colon): 114%
growth (MCF7 breast): 103%
growth (HCT-116 colon): 104%
growth (HCC-2998 colon): 125%
growth (KM12 colon): 108%
growth (MDA-MB-468 breast): 95.2%

N#Cc1c(-c2ccccc2Cl)cc(-c2ccc3ccccc3c2)[nH]c1=O
growth (SR leukemia): 48.9%
growth (OVCAR-8 ovarian): 12.2%
growth (OVCAR-5 ovarian): 44.1%
growth (OVCAR-4 ovarian): -46% (active)
growth (SK-OV-3 ovarian): 52.1%
growth (IGROV1 ovarian): 48.2%
growth (OVCAR-3 ovarian): -7.55% (active)
growth (T-47D breast): -21.3% (active)
growth (BT-549 breast): 3.43% (active)
growth (MDA-MB-435 melanoma): 61.7%
growth (MCF7 breast): 44.4%
growth (HCT-116 colon): 17.9%
growth (HCC-2998 colon): 49.1%
growth (KM12 colon): 74.4%
growth (MDA-MB-468 breast): 5.01% (active)
